The list is not random: actives were taken first. Their share in the collection is about 2.3%.
PfM18AAP inh-1: blocks P. falciparum M18 aspartyl aminopeptidase. 290,000 compounds, 1.2% hits. recombinant PfM18AAP, H-Glu-NHMec fluorogenic cleavage. inhibition, % at 7.35 µM;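 active = inhibition above the campaign mean inhibition over all tested compounds plus 3 SD, cut at about 28% in these data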;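 also: 0% = plate median of test compound wells and 100% = 2 mM ZnCl2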
Kir21 block: blocks the mouse Kir2.1 inward-rectifier potassium channel; HEK293-Kir2.1, FluxOR thallium flux fluorescence; hits give low values; B-score at 10 µM; AID 1672; P35561; 310,000 compounds, 0.85% hits;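 active = fluorescence ratio B-score at or below minus 3 SD of library scores, with starting-brightness B-score within 2 SD, cut at about -4.2 in these data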;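 also: channel flux triggered by added potassium and thallium sulfate stimulus; B-score of peak minus minimum fluorescence over baseline after thallium stimulus; more negative B-score means stronger Kir2.1 block with less thallium influx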
Rce1 inhib: inhibitors of yeast Ras-converting enzyme. Q03530. yeast membranes, quenched prenylated peptide cleavage fluorescence. calls only. 290,000 compounds, 0.27% hits. AID 2563;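 active = fall in fluorescence gain of 50% or more versus controls, with final raw signal at or below 3038400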;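 also: plate controls were neutral control wells for no effect and wells lacking membranes for full effect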
Target sequence (Q03530 whole entry, looked up): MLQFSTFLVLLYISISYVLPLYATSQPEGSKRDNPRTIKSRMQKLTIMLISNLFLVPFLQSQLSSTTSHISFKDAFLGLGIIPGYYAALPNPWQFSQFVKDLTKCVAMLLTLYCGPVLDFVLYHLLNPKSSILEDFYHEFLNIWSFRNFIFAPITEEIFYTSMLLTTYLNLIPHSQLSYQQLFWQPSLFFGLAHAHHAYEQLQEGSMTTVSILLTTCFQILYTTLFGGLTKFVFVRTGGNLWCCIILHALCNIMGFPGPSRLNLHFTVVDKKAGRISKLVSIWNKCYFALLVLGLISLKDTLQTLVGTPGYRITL
FID counter: fluorescent intercalator displacement, NS3 helicase counter-screen; 290,000 compounds, 0.17% hits; inhibition, % at 7.9 µM; DNA fluorescent intercalator displacement, fluorescence; in the data active = inhibition above about 37%;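 also: 0% = vehicle and 100% = reference compound; higher means more ethidium bromide displaced from hairpin DNA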
PfM18AAP inh-2: confirmation of Plasmodium falciparum M18 aspartyl aminopeptidase inhibitors; 2,400 compounds, 28% hits; AID 2170; inhibition, % at 7.35 µM; recombinant PfM18AAP, H-Glu-NHMec fluorogenic cleavage; shares compounds with PfM18AAP inh-1;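 active = mean inhibition over replicate wells above the hit cutoff set for the earlier primary screen, cut at about 29% in these data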;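 also: 0% = median of test compound wells and 100% = 2 mM ZnCl2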
CTSL1 counter: Cathepsin L (human) inhibition, confirmation; shares compounds with PfM18AAP inh-1; purified cathepsin L1, Z-Leu-Arg-MCA fluorescence; inhibition, % at 5.96 µM; 2,400 tested, under 10 active;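 active = average inhibition across replicates above the hit cutoff set in the earlier primary screen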;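 also: 0% = median of test compound wells and 100% = Z-Phe-Ala-diazomethylketone 1 µM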
* marks the source's active call; other numbers are inactive results; i = inactive; / = not tested or not shown.

SMILES | PfM18AAP inh-1 | Kir21 block | Rce1 inhib | FID counter | PfM18AAP inh-2 | CTSL1 counter
O=C1NC(=O)N(Cc2ccco2)C(=O)/C1=C/C=C/c1ccco1 | 35* | 1.9 | i | -22 | -4 | -2
CCCNC1=C(C)C(=O)C2=C(C1=O)C(COC(N)=O)[C@]1(OC)C3NC3CN21 (some centres not stated) | 6 | -0.09 | i | -6 | / | /
O=C(O)Cn1cc(C=C2C(=O)NC(=O)NC2=O)c2ccccc21 | 27 | -0.03 | i | -3 | / | /
CC(C)c1ccccc1OCC(=O)N1CCCN(C)CC1 | 5 | -1.7 | i | 4 | / | /
O=C1C(Cc2cnc[nH]2)NC(=S)N1c1ccccc1 (configuration not stated) | 6 | -0.04 | i | -2 | / | /
CCN(CC)c1ccc(N=Cc2c(O)n(Cc3ccco3)c(=O)[nH]c2=O)cc1 | 42* | -0.98 | i | -8 | -52 | 0
CCOP(=O)(OCC)C(O)c1ccc2c(c1)OCO2 (configuration not stated) | -18 | 2.7 | i | -3 | / | /
COC(=O)C(O)(c1ccc(N=Cc2ccccc2O)c(C)c1)C(F)(F)F (configuration not stated) | 3 | -0.82 | i | -1 | / | /
Oc1ccc(CC2CC3CCN2CC3)cc1O (configuration not stated) | 57* | 0.73 | i | 1 | 28 | -4
CCc1ccc(N2C(=O)NC(=O)/C(=C\c3cc(C)n(-c4cc(C(=O)O)cc(C(=O)O)c4)c3C)C2=O)cc1 | 32* | -0.05 | i | -17 | -22 | -1
COc1cc(/C=C/c2nc3ccccc3c(=O)n2-c2ccc(O)cc2)ccc1O | 13 | -0.7 | i | -11 | / | /
Cn1cc(C(=O)Cc2ccccc2)c2ccccc21 | -2 | -1.2 | i | -6 | / | /
CCN(CC)c1ccc(/C=N/c2sc3c(c2C#N)C2CCN3CC2)c(O)c1 | 32* | / | / | 2 | -37 | 0
CCCC(=O)c1ccc(CP(=O)(OCC)OCC)o1 | -2 | 1.3 | i | -4 | / | /
CN1CCN2c3ccc(N)cc3CC3(C(=O)NC(=O)NC3=O)C2C1 (configuration not stated) | 44* | -1.7 | i | 10 | -45 | 2
Cn1cc(/C=C2\C(=O)NC(=O)N(c3ccccc3)C2=O)c2ccccc21 | 35* | 0.01 | i | -11 | 39* | 1
CN1CC2([N+](=O)[O-])CC=C(Cl)C([N+](=O)[O-])(C1)C2 (configuration not stated) | 4 | -0.24 | i | -3 | / | /
O=C(COC(=O)c1cccc(O)c1)Nc1ccc(Cl)cc1C(=O)c1ccccc1 | -3 | -1.6 | i | -13 | / | /
CN1C(=O)C(=Cc2coc3ccccc3c2=O)C(=O)N(C)C1=O | -3 | -0.05 | i | -5 | / | /
CCN(CC)C(=O)Cn1cc(/C=C2\C(=O)NC(=O)N(c3ccccc3F)C2=O)c2ccccc21 | 35* | -1.7 | i | -14 | -7 | -5
CN(C)C1C(=O)C(C(N)=O)=C(O)C2(O)C(=O)C3=C(O)c4c(O)cccc4C(C)(O)C3C(O)C12 (configuration not stated) | 56* | 0.65 | i | -1 | -21 | 1
C[C@]12CC[C@@H]3c4ccc(O)c(O)c4CC[C@H]3[C@@H]1CC[C@@H]2O | 57* | -2 | i | -20 | 92* | -4
N#CC12CNCC1CN=N2 (configuration not stated) | -2 | 0.03 | i | -2 | / | /
C#CC[N+]1(C)[C@@H]2CC[C@H]1CC(OC(=O)C(CO)c1ccccc1)C2 (some centres not stated) | -4 | 1.4 | i | -1 | / | /
C=CCn1cc(C=C2C(=O)NC(=O)NC2=O)c2ccccc21 | 54* | 0.39 | i | -2 | 33* | -5
SMILES | PfM18AAP inh-1 | Kir21 block | Rce1 inhib | FID counter | PfM18AAP inh-2 | CTSL1 counter
CCOC(=O)c1c(N)n(Cc2ccc(OC)cc2)c2nc3ccccc3nc12 | -5 | -0.81 | i | -17 | / | /
COc1ccc(NC(=O)N2C[C@@H]3C[C@@H](C2)c2cccc(=O)n2C3)cc1 | -4 | 1 | i | -4 | / | /
Cc1cc(C=O)c(C)n1C(C)C | 1 | -0.06 | i | -12 | / | /
CC1(CCl)CN1S(=O)(=O)c1ccccc1 (configuration not stated) | 1 | -1.2 | i | -1 | / | /
NNc1n[nH]c(=S)n1N | 42* | -0.53 | i | 1 | 40* | 3
C[N+]1(C)[C@@H]2CC[C@H]1CC(OC(=O)[C@@H](CO)c1ccccc1)C2 (some centres not stated) | 44* | 0.97 | i | -2 | 33* | -2
C1=C(CCNCc2ccccc2)CCCC1 | 4 | 1.5 | i | -4 | / | /
O=C(O)Cn1cc(/C=C2\C(=O)NC(=O)N(c3ccc(Cl)cc3)C2=O)c2ccccc21 | 26 | -0.83 | i | -19 | / | /
O=c1c2ccccc2nc(-c2ccccc2)n1-c1ccccc1 | 6 | -2.3 | i | -17 | / | /
COc1ccc(-n2c(/C=C/c3ccc(O)c(O)c3)nc3ccccc3c2=O)cc1 | 63* | 1.4 | i | -13 | 45* | 1
COCCOC(=O)c1c(N)n(Cc2ccc(OC)cc2)c2nc3ccccc3nc12 | 35* | 1.2 | / | -21 | -20 | 10
O=C1NC(=O)C(=Cc2coc3ccc(O)cc3c2=O)C(=O)N1 | 39* | -0.8 | i | -2 | 19 | -1
COc1ccccc1-n1c(O)c(/C=C2\C=Nc3ccccc32)c(=O)[nH]c1=O | 40* | -0.23 | i | -1 | 43* | -9
CC1=C(C(=O)O)N2C(=O)[C@@H](NC(=O)CCCC(=O)O)[C@H]2SC1 | 36* | 0.09 | i | -3 | 15 | 3
CC(C)(C)c1ccc(O)c(N=Cc2c(O)ccc3ccccc23)c1 | 89* | 1.8 | i | -15 | 45* | 3
C=CC[N+]1(C)C2CCC1CC(O)C2 (configuration not stated) | 4 | 0.75 | i | 0 | / | /
CN1CC(C#N)C2(O)c3ccccc3CCC2C1 (configuration not stated) | -6 | -1 | i | -2 | / | /
COc1cc2c(cc1/C=C/[N+](=O)[O-])OCO2 | 38* | -1.2 | i | -9 | 17 | 1
CN1C(=O)C(Cc2ccc3c(c2)OCO3)C(=O)N(C)C1=O | 34* | 2.9 | i | 8 | 0 | -3
O=c1c2ccccc2[se]n1-c1ccccc1 | 94* | -0.74 | i | -1 | 96* | -2
